# According to PubChem BioAssay (NCI):
# The panel holds about 83,000 compounds, 20% with a hit somewhere; the sample as a whole holds those more often.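 The test compound was applied at a single concentration to cells in 96-well plates for 48 hours, and percent growth was recorded.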 Values without a mark were called inactive. Calls of active or inactive are those of the source. How the source made its calls: active means growth percent below 10; inactive means the rest.
# How the values were obtained:
# Assay in all cases: NCI-60 one-dose screen, 48 h (100 = growth as untreated, 0 = no growth, -100 = all killed)
# Settings in all cases: 10 µM unless noted
# T-47D breast = test system: T-47D breast
# BT-549 breast = test system: BT-549 breast
# MDA-MB-435 melanoma = test system: MDA-MB-435 melanoma
# MCF7 breast = test system: MCF7 breast
# HCT-116 colon = test system: HCT-116 colon
# HCC-2998 colon = test system: HCC-2998 colon
# KM12 colon = test system: KM12 colon
# SW-620 colon = test system: SW-620 colon
SMILES,growth (T-47D breast),growth (BT-549 breast),growth (MDA-MB-435 melanoma),growth (MCF7 breast),growth (HCT-116 colon),growth (HCC-2998 colon),growth (KM12 colon),growth (SW-620 colon) [%]
CC(=O)OCc1nc(C#N)c(N(C)C)o1,83.9%,91.2%,100%,92.9%,93.4%,97%,110%,
Cc1ccc(-c2nn(-c3ccccc3)cc2C=C2C(=O)ON=C2C(C)C)cc1,78.6%,113%,63.5%,,26%,68.7%,69.8%,47.2
CCOC(=O)c1nc(Nc2ccc(NC(=O)Nc3ccc(F)cc3)cc2)c2ccccc2n1,99.2%,106%,101%,96.5%,101%,,102%,
O=C(CN1C(=O)CCC1=O)Nc1ncc(Cc2ccc(F)cc2)s1,103%,97.5%,102%,92.4%,104%,92.5%,103%,
CC12CCC3c4ccccc4CCC3(CO1)C2 (stereo unspecified),101%,121%,107%,97.1%,117%,94.2%,110%,
CCCCCC(=O)OCC(=O)O[C@@H]1C[C@]2(C(C)C)O[C@@]1(C)[C@@H]1CC[C@@H](C)[C@H]1[C@@H]2OC(=O)/C=C/c1ccccc1,21.4%,12.6%,99.4%,26.8%,74%,88.5%,85%,
COC(=O)/C=C1/SC(=Nc2ccc(C)cc2)N(CCc2c[nH]c3ccc(O)cc23)C1=O,35%,9.38% (active),14.9%,18.6%,16.9%,46.7%,43.6%,
C#CCOc1cccc(Nc2ncnc3c(NC(=O)C=C)cccc23)c1,4.83% (active),8.49% (active),2.2% (active),16.4%,6.27% (active),79%,9.96% (active),
COc1cc(CNC(=O)/C=C/C=C/c2ccc3c(c2)OCO3)ccc1OCc1cn(-c2ccc(C)c(C)c2)nn1,80.5%,88.3%,76.9%,81.9%,75.2%,98%,84%,
COc1ccc2c(O)c(/C=C3\N=Nc4ncccc43)oc2c1C[C@H]1CCNC[C@H]1F,41.5%,-54.6% (active),7.14% (active),2.59% (active),-6.67% (active),0.205% (active),-17.4% (active),
O=C(c1ccc(-c2nc(CSc3nc4ccccc4s3)no2)cc1)N1CCSCC1,11.1%,67.7%,70.6%,72.5%,49.8%,94.9%,57.7%,
O=S(=O)(NCCNc1nccc(-c2c(-c3cccc(F)c3)nc3occn23)n1)c1ccc(Br)cc1,76.7%,103%,68.5%,,69.1%,106%,88.9%,91.8
Cc1nn(-c2ccccc2)c(Oc2ccccn2)c1-c1nc2ccccc2s1,88%,95.4%,103%,84%,91.5%,103%,87.6%,
CC(C)CCNC(=O)Cn1cccc(NC(=O)OCc2ccccc2)c1=O,104%,110%,115%,95.1%,110%,103%,107%,
CCC(C)N(c1ccc(Cl)cc1)c1nc(-c2ccc(Br)cc2)cs1 (stereo unspecified),78.7%,121%,101%,,91%,108%,91.5%,95.5
C=CCn1c(SCC(=O)Nc2ccc(C(=O)/C=C/c3cc4cc(OC)ccc4nc3Cl)cc2)nnc1-c1ccc(Br)cc1,77.7%,79.3%,91.1%,29.6%,-44% (active),95.1%,84.7%,
